From PubChem BioAssay (EPA / NIEHS) come the findings set out here.

Experiment [1] has as its target Estrogen receptor (Homo sapiens) (UniProt P03372). In words: CCTE_Deisenroth_AIME_384WELL_LUC_Active: CCTE's 384-well Estrogen Receptor Transactivation Assay with AIME metabolic competence (ERTA luciferase; metabolism positive), Deisenroth Lab (AID 2284030; active = hit-call score of the fitted dose curve at least 0.9, where 1 is the maximum). A digest of the protocol: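 Estrogenic luciferase signal in VM7Luc4E2 cells is measured at 24 hour, after chemicals have been preconditioned 2 hours with PB/BNF-induced rat hepatic S9 in alginate. Gain of signal is fitted relative to 17beta-estradiol, across 0.002 - 200 uM.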

The nature of experiment [2]: CCTE_Deisenroth_AIME_384WELL_CTox_Active: Cytotoxicity Assessment (CTOX) in CCTE's 384-well Estrogen Receptor Transactivation Assay with AIME metabolic competence (metabolism positive), Deisenroth Lab (AID 2284037; active = hit-call score of the fitted dose curve at least 0.9, where 1 is the maximum;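 also: chemicals first conditioned 2 h by alginate-bound induced rat liver S9 before cells; activity means signal loss indicating cell death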). A digest of the protocol:
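VM7Luc4E2 breast cells received medium pre-incubated 2 h with chemical over alginate microspheres holding induced male Sprague Dawley rat liver S9; viability read 24 h later by protease-substrate fluorescence. Loss of signal, bidirectional fit, 0.002–200 uM.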

The target in experiment [3] is Estrogen receptor (Homo sapiens) (UniProt P03372). Description: CCTE_Deisenroth_AIME_384WELL_LUC_Inactive: CCTE's 384-well Estrogen Receptor Transactivation Assay without AIME metabolic competence (ERTA luciferase; metabolism negative), Deisenroth Lab (AID 2284038; active = hit-call score of the fitted dose curve at least 0.9, where 1 is the maximum;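 also: hits raise estrogen receptor luciferase signal so potencies reflect agonists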). A digest of the protocol: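 Metabolism-negative mode: chemicals (10-point, 0.002–200 uM) held 2 h with alginate-water microspheres, then conditioned medium applied to VM7Luc4E2 cells for 24 h. Luciferase induction referenced to 17beta-estradiol.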

Experiment [4] can be described thus: CCTE_Deisenroth_AIME_384WELL_CTox_Inactive: Cytotoxicity Assessment (CTOX) in CCTE's 384-well Estrogen Receptor Transactivation Assay without AIME metabolic competence (metabolism negative), Deisenroth Lab (AID 2284039; active = hit-call score of the fitted dose curve at least 0.9, where 1 is the maximum;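 also: cell viability via live-cell protease substrate cleaved to fluorescent probe; cells exposed 24 h to medium preincubated 2 h with alginate-water beads without S9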). The procedure, abridged: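 VM7Luc4E2 cells, metabolism-negative arm: test chemicals (0.002–200 uM, 10 points) pre-incubated 2 h with alginate-water microspheres, then medium transferred to cells for 24 h. Viability read as protease-substrate cleavage to fluorescent probe; loss-of-signal, bidirectional fitting.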

The target of experiment [5] is Estrogen receptor (Homo sapiens) (UniProt P03372). In words: CCTE_Deisenroth_AIME_384WELL_LUC_Shift: CCTE's 384-well Estrogen Receptor Transactivation Assay with AIME metabolic competence data shift (ERTA luciferase; difference in metabolism positive and negative), Deisenroth Lab (AID 2284041).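 Also: shift is response with S9 minus without S9 so positive means metabolism raised ER signal.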 A digest of the protocol: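 Here, parent compounds undergo 2 h phase I metabolism by PB/BNF-induced rat S9 before 24 h transactivation in VM7Luc4E2 cells; the curve models S9-positive minus S9-negative response over a 10-point series.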

Experiment [6] in a line: CCTE_Shafer_MEA_acute_burst_percentage_mean: CCTE's Neural Acute Assay for Percentage of Spikes in a Burst, Shafer Lab (AID 2284017).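 As to AC50: curve fitted for loss of signal so potency reflects decreased burst percentage.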 The procedure, abridged:
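Primary rat cortical neurons on 48-well MEA plates, treated on DIV 13 or 15 at 0.03-40 uM. Spikes detected at 8x rms noise at 37C; percent change from 40-min baseline to 40-min post-dose recording, fitted versus DMSO.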

Experiment [7] can be described thus: CCTE_Shafer_MEA_acute_burst_percentage_std: CCTE's Neural Acute Assay for Standard Deviation of Burst Percentage, Shafer Lab (AID 2284018).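 Also: fitted in the negative direction so actives lower burst percentage SD.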 A digest of the protocol:
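Primary rat cortical neurons on 16-electrode MEA wells were recorded 40 min at baseline (DIV 13 or 15), then 40 min after compound (0.03-40 uM), at 37 C. Well value is SD across electrodes of spikes-in-bursts/total spikes; endpoint is percent change, DMSO-referenced.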

The nature of experiment [8]: CCTE_Shafer_MEA_acute_per_network_burst_spike_number_std: CCTE's Neural Acute Assay for Standard Deviation of Number of Spikes in a Network Burst, Shafer Lab (AID 2284020).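 Also: fitted for decrease in spike-number SD versus DMSO so actives lower it.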 The procedure, abridged: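 Primary rat cortical neurons on 48-well MEAs (16 electrodes/well) recorded at DIV 13 or 15: 40-min baseline, then 40 min with compound (0.03-40 uM), 37 C. Value is percent change in SD of spikes per network burst, relative to DMSO.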

The nature of experiment [9]: CCTE_Shafer_MEA_acute_per_network_burst_electrodes_number_mean: CCTE's Neural Acute Assay for Mean Number of Electrodes in a Network Burst, Shafer Lab (AID 2284021).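 Also: curves fitted for decreases only so hits reduce electrodes per burst.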 The procedure, abridged:
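Percent change from baseline in average electrode count per network burst, rat cortical cultures on 48-well MEAs; 40-min recordings each side of exposure, DIV 13 or 15; threshold 8x rms noise; DMSO as negative control.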

The nature of experiment [10]: CCTE_Shafer_MEA_acute_network_burst_percentage: CCTE's Neural Acute Assay for Percentage of Network Bursts, Shafer Lab (AID 2284022).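 Also: curves fitted for loss so actives lower network burst percentage.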 The procedure, abridged: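 On DIV 13 or 15, at least three wells of rat cortical neurons per compound are dosed at 0.03-40 uM. Spontaneous firing is detected at 8x rms noise for 40 min before and after dosing at 37 C. The percent change in network-burst spike share is reported.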

Experiment [11] is described as follows: CCTE_Shafer_MEA_acute_cross_correlation_area: CCTE's Neural Acute Assay for Area of Cross Correlation, Shafer Lab (AID 2284024).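 Also: area under pooled inter-electrode spike cross-correlation near zero lag as percent change from own baseline; curves fitted for loss of cross-correlation area so actives lower synchrony.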 A digest of the protocol:
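Extracellular recordings from cultured rat cortical neurons measure network synchrony as cross-correlation area; each well's post-compound value (0.03-40 uM, 40 min) is compared with its own 40 min baseline to give percent change.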

Experiment [12] in a line: CCTE_Shafer_MEA_acute_cross_correlation_HWHM: CCTE's Neural Acute Assay for Cross Correlation at Half Width at Half Maximum, Shafer Lab (AID 2284026).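 Also: percent change per well from pre-dose baseline in spike cross-correlogram half width; hits are a decrease in cross-correlogram half width relative to DMSO.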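 As to outcome: spontaneous network firing of rat primary cortical neurons on multiwell microelectrode arrays.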 The procedure, abridged: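 Percent change in cross-correlogram half width at half maximum, narrower meaning more synchrony, was derived per well from paired 40-min recordings before and during exposure to 0.03-40 uM compound in rat cortical cultures at 37 C.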

Experiment [13] in a line: CCTE_Shafer_MEA_dev_per_burst_spike_percent: CCTE's Neural Network Formation Assay for Percent of Spikes in a Burst, Shafer Lab (AID 2284032).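 As to AC50: fitted as a decrease in burst spike percentage below DMSO baseline.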 A digest of the protocol:
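Rat primary cortical neurons on 16-electrode MEA wells, dosed from plating day 0 for 12 days with renewal on DIV 5 and 9; spikes-in-bursts percentage averaged over bursting electrodes, collapsed as AUC across days 5, 7, 9, 12; loss direction versus DMSO.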

Experiment [14] can be described thus: CCTE_Shafer_MEA_dev_burst_rate: CCTE's Neural Network Formation Assay for Burst Rate, Shafer Lab (AID 2284042).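 As to AC50: potency for loss of burst rate below DMSO control.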 The procedure, abridged: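 Primary rat cortical neurons on PEI-coated 48-well MEA plates (laminin added with cells at plating) (16 electrodes/well), exposed from plating to day 12, dosing renewed at DIV 5 and 9. Burst rate averaged over active electrodes, recorded DIV 5, 7, 9, 12, summarized as AUC; loss versus DMSO.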

Experiment [15] is described as follows: CCTE_Shafer_MEA_dev_active_electrodes_number: CCTE's Neural Network Formation Assay for Number of Active Electrodes, Shafer Lab (AID 2284040; active = hit-call score of the fitted dose curve at least 0.9, where 1 is the maximum;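 as to AC50: potency for loss of active electrodes versus DMSO so lower counts are hits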). The procedure, abridged:
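Primary rat cortical neurons on 16-electrode MEA wells, exposed from day 0 through day 12 with compound renewed at DIV 5 and 9 feeds. Active electrodes (mean firing ≥5 spikes/min) counted at DIV 5, 7, 9, 12; trapezoidal AUC across days, loss-of-signal versus DMSO.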

Experiment [16] is described as follows: CCTE_Shafer_MEA_dev_bursting_electrodes_number: CCTE's Neural Network Formation Assay for Number of Bursting Electrodes, Shafer Lab (AID 2284043; active = hit-call score of the fitted dose curve at least 0.9, where 1 is the maximum;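 as to AC50: potency is for loss of bursting electrodes relative to DMSO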). The procedure, abridged: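 Primary rat cortical neurons were cultured on PEI-coated 48-well MEA plates (16 electrodes/well) and exposed from plating through day 12, with compound renewed at feeds on DIV 5 and 9. Electrodes bursting ≥1 per 2 min were counted on DIV 5, 7, 9, 12; trapezoidal AUC taken.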

Experiment [17] has as its target Estrogen receptor (Homo sapiens) (UniProt P03372). Description: CCTE_Deisenroth_AIME_96WELL_LUC_Active: CCTE's 96-well Estrogen Receptor Transactivation Assay with AIME metabolic competence (ERTA luciferase; metabolism positive), Deisenroth Lab (AID 2284023; active = hit-call score of the fitted dose curve at least 0.9, where 1 is the maximum). The procedure, abridged: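 Chemicals pre-incubated 2 h with alginate-immobilized phenobarbital/beta-naphthoflavone-induced male Sprague Dawley rat liver S9, then medium transferred to VM7Luc4E2 cells for 24 h luciferase read-out. 10-point series 0.002 - 200 uM; fitted relative to 17beta-estradiol.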

For experiment [18] the target is unchanged. In words: CCTE_Deisenroth_AIME_96WELL_LUC_Inactive: CCTE's 96-well Estrogen Receptor Transactivation Assay without AIME metabolic competence (ERTA luciferase; metabolism negative), Deisenroth Lab (AID 2284025; active = hit-call score of the fitted dose curve at least 0.9, where 1 is the maximum). A digest of the protocol: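 VM7Luc4E2 breast cells, luciferase read 24 h after dosing with medium pre-incubated 2 h on alginate-water lids (metabolism negative). 10-point series 0.002–200 uM, single technical replicate, n≥4; fit relative to 17beta-estradiol.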

Several values for one entry are separate records, joined by “and”; a condition that tells them apart may be missing. Equal entries are not always repeated. Records with an inconclusive call do not appear. Some structures have more than one record in an assay (separate samples or runs), and their calls can disagree. Activity calls are given as the source filed them. The calls were made as follows, unless noted: active = hit-call score of the fitted dose curve at least 0.9, where 1 is the maximum; inactive = score below 0.9.

Sequence of Estrogen receptor (Homo sapiens) (P03372 whole entry, looked up): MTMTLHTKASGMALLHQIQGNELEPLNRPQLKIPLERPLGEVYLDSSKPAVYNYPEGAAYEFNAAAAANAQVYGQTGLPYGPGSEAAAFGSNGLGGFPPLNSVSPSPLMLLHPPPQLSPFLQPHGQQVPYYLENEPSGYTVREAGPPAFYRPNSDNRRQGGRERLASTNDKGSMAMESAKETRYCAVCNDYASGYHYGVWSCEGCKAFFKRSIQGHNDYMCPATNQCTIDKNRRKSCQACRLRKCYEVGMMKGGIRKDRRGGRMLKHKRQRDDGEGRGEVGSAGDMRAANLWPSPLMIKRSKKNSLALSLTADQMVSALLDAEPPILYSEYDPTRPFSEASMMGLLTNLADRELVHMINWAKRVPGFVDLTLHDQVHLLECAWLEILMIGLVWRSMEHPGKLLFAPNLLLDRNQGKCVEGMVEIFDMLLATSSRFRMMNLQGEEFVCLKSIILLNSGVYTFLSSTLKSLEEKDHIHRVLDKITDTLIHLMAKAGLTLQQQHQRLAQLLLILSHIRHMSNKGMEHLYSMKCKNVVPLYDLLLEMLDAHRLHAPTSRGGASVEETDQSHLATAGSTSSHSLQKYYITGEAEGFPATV

With `c1ccc2[nH]c(-c3cscn3)nc2c1`, the values for the AC50 in experiment [1], in experiment [3] and in experiment [5] were 30.5 µM (active), 2.7 µM (active) and 0.482 µM (active), respectively. Also, the call in experiment [2] and in experiment [4] was inactive.

`CSC(=O)c1cccc2nnsc12`: the result in experiment [6], in [7], in experiment [8], in experiment [9], in experiment [10] and in experiment [11] was inactive. Also, the call in experiment [12], in experiment [1], in experiment [13], in experiment [2], in [3] and in [4] was inactive. The result in [5] and in [14] was inactive.

Turning to `COCCO`, the compound was classed as inactive in [13], in experiment [15], in experiment [14] and in experiment [16].

For `CC1(C)C(C=C(Cl)Cl)C1C(=O)OCc1cccc(Oc2ccccc2)c1` (stereo unspecified), the AC50 is 20 µM (active) in experiment [6]; 6 µM (active) in [9]; 20 µM (active) in experiment [10]; 65.9 µM (active) in [17]; 75.6 µM (active) in experiment [18]; 21.4 µM (active) and 7.56 µM (active) in experiment [13]. Further, the AC50 is 24.7 µM (active) and 10.1 µM (active) in experiment [15]; 27.7 µM (active) in experiment [14]; 24.4 µM (active) and 10.1 µM (active) in [16]. The outcome in experiment [7], in [8], in experiment [11], in experiment [12] and in [14] was inactive.

For `COC(=O)c1ccccc1C(=O)O`, the outcome in experiment [6], in experiment [7], in experiment [8], in experiment [9], in [10] and in experiment [11] was inactive. Also, the result in [12] was inactive.

`C=CCOC(Cn1ccnc1)c1ccc(Cl)cc1Cl` (stereo unspecified): the half-maximal activity concentration (AC50) in [6] was 2.09 µM (active); in [7] it was 3.32 µM (active); in experiment [12], 5.57 µM (active). Besides, the result in [8], in experiment [9], in [10] and in [11] was inactive.

Take `O=C(O)c1ccccc1`: the result in experiment [6], in [7], in [8], in [9], in experiment [10] and in experiment [11] was inactive. Besides, the outcome in [12], in experiment [1], in experiment [13], in [2], in experiment [3] and in experiment [4] was inactive. Also, the compound was called inactive in experiment [15], in experiment [5] and in experiment [14].
